M1 PAM parental = counter-screen for M1 PAMs: effect in parental CHO-K1 cells; ATP EC20, Fluo-8 calcium fluorescence; 0% at ATP EC20, 100% at ATP max; activation, % at 3 µM; hit rate 0.02% among 360,000; AID 602247;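 active = activation above the run cutoff, the mean activation of all test compounds plus 3 SD, cut at about 40% in these data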;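 also: peak over basal fluorescence ratio in a 140 s read after ATP addition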
CHRM1 PAM = positive allosteric modulators of human M1 muscarinic receptor. activation, % at 3 µM. P11229. hit rate 0.088% among 360,000. CHO-K1 hM1, Fluo-8 calcium fluorescence, ACh EC20; 0% = ACh EC20, 100% = maximal ACh; in the data active = activation above about 19%, passing the limit was not always enough
Target sequence (P11229 whole entry, looked up): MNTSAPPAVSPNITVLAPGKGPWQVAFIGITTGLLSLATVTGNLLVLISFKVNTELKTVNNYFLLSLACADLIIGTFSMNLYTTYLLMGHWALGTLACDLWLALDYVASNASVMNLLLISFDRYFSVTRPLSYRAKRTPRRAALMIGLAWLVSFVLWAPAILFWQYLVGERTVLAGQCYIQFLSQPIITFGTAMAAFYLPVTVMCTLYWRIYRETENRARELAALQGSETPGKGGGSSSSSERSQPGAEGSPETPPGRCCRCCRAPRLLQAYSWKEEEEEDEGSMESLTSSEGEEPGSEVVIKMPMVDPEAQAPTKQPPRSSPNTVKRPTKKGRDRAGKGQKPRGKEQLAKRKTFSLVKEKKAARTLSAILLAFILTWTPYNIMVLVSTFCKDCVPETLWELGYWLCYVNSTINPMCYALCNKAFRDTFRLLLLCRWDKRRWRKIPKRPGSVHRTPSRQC
M1 antag = blocks human M1 muscarinic receptor | P11229 | hit rate 1.3% among 360,000 | CHO-K1 hM1, Fluo-8 calcium fluorescence, ACh EC80 antagonist | inhibition, % at 3 µM;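 active = percent inhibition above its own plate's cutoff, namely the mean of that plate's compound wells plus 3 SD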;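 also: peak over basal fluorescence ratio during 140 s after agonist addition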
CHO-K1 Ca antag = nonselective inhibitor or artifact in parental CHO-K1 cells; AID 602250; ATP-induced calcium, Fluo-8 fluorescence; inhibition, % at 3 µM; hit rate 0.6% among 360,000;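 active = inhibition above a per-plate cutoff, the plate's mean sample inhibition plus 3 SD, cut at about 24% in these data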
M1 ag parental = nonselective activator or artifact in parental CHO-K1 cells; Fluo-8 calcium fluorescence; scaled to maximal ATP response, vehicle zero; activation, % at 3 µM; hit rate 0.48% among 360,000; AID 602248; in the data active = activation above about 15%;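 also: untransfected CHO-K1 host cells lacking M1 receptor as counterscreen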
M1 ag = agonists of human M1 muscarinic receptor. P11229. CHO-K1 hM1, Fluo-8 calcium fluorescence, agonist mode; 0% DMSO, 100% acetylcholine EC100. activation, % at 3 µM. hit rate 0.33% among 360,000. AID 588814;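 active = activation above the run's mean compound activation plus 3 SD, cut at about 16% in these data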;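 also: peak over basal fluorescence ratio within a 140 s kinetic read after compound addition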
Of the large screens only hits and unclear results are named; the others gave an inactive call. Rows were chosen to be rich in hits. Some 2.3% of all compounds tested hit in one or more screens of this group.

COc1ccccc1N1CCN(C(=O)[C@@H]2CCCN2C2=NS(=O)(=O)c3ccccc32)CC1	none
Cc1[nH]c2ccccc2c1C(=O)CN1C(=O)NC(C)(c2ccc(Cl)cc2Cl)C1=O (configuration not stated)	M1 ag 27
O=[N+]([O-])c1cccc(OCCN2CCC(Cc3ccccc3)CC2)c1	M1 antag 91
CCCCN1C(=N)N([C@@H](C)CN2CCC[C@H]2CN2C(N)=NC[C@@H]2Cc2ccccc2)C[C@H]1Cc1ccccc1	M1 antag 94
CC[C@H](C)Cc1cn([C@@H](CCCCNC(=O)OC(C)(C)C)C(=O)NCCCCCCCCCCC(=O)N2CCN(C(=O)OC(C)(C)C)CC2)nn1	M1 antag 47.8
COc1ccc(CN(Cc2ccccn2)S(=O)(=O)c2ccc(-n3cnnn3)c(OC)c2)cc1	none
Cc1cc(C(=O)CSc2cccc[n+]2[O-])c(C)n1-c1ccc(OC(F)F)cc1	none
C[C@H](NC(=O)c1ccc(Cl)cc1)C(=O)NNC(=O)c1cccs1	none
CCOC(=O)C1(CCOc2ccccc2)CCN(Cc2ccc(NC(C)=O)cc2)CC1	none
CCOC(=O)C1CCCN(c2c(NCc3ccco3)c(=O)c2=O)C1 (configuration not stated)	M1 ag 27
COc1cccc(CCN2C(=O)CCC3=C2CCC3=O)c1	none
CCOC(=O)C1CCN(Cc2ccc(N(C)C)cc2)CC1	CHO-K1 Ca antag 41
CN(CCOc1ccc(Cl)cc1)C(=O)c1cccc(S(=O)(=O)N2CCN(Cc3ccccc3)CC2)c1	M1 antag 39.7
COc1cc(/C=N/NC(=O)c2ccncc2)ccc1OC(=O)c1cc(OC)c(OC)c(OC)c1	none
CC(C)Sc1nnc(NC(=O)c2ccc3c(c2)OCO3)s1	none
COc1cc(=O)n(C)c2cc(N(C)C)ccc12	CHRM1 PAM 20.0
CCCCC(CC)CN=C(N)NC(N)=NCCCCCCN=C(N)NC(N)=NCC(CC)CCCC (configuration not stated)	M1 antag 88, M1 ag 58
CC[C@@H](C)[C@@H]1CN([C@@H](C)CN2CCC[C@H]2CN2C(N)=NC[C@@H]2Cc2ccccc2)C(=N)N1CCc1ccc(Cl)c(Cl)c1	M1 antag 49
CCOC(=O)c1[nH]c2c(c1C)C(=O)CC(c1ccc(F)cc1)C2 (configuration not stated)	CHO-K1 Ca antag 34
CCCCN1C(=O)C(=O)N(CC(=O)Nc2cc(Cl)ccc2OC)C1=O	CHRM1 PAM 28
c1ccc(-c2nn3c(C4CCCCC4)nnc3s2)nc1	none
O=c1c2ccccc2nc(SCc2ccc([N+](=O)[O-])cc2)n1-c1ccccc1	CHRM1 PAM 23
O=C(NCc1nc(-c2ccc(C(F)(F)F)cc2)no1)Nc1ccc(F)cc1F	none
COCc1cc(C)nc(OCC(=O)N/N=C/c2ccc(-c3cc([N+](=O)[O-])ccc3Cl)o2)c1C#N	none
O=[N+]([O-])c1ccc(-n2nncc2-c2ccc(Cl)cc2)cc1	none
Cc1ccc2nc(NC(=O)C3CCN(S(=O)(=O)c4cc([N+](=O)[O-])ccc4Cl)CC3)sc2c1	CHO-K1 Ca antag 25
c1ccc(Cn2c(NCc3ccco3)nc3ccccc32)cc1	CHO-K1 Ca antag 25.1
Cc1cc(/C=N/n2cnnc2)c(C)n1-c1ccc(OCc2ccc(Cl)cc2)cc1	CHO-K1 Ca antag 24
S=C(NCc1ccco1)N1CCN(C(c2ccccc2)c2ccccc2)CC1	M1 antag 18
CN1CC(=O)N2C(c3ccc(Cl)cc3)c3[nH]c4ccccc4c3C[C@H]2C1=O (some centres not stated)	M1 ag parental 24
Cc1ccc(NC(=O)CCCCCC2NC(=O)NC2C)cc1 (configuration not stated)	none
CCOc1ccc(C(=O)NCC(=O)OCc2cc([N+](=O)[O-])cc3c2OCOC3)cc1OCC	none
Cc1ccc2c(CC(=O)Nc3nc(C)cs3)coc2c1	none
O=C(NCCCCCCCN1CCCCCCC1)C(C1CCCCC1)C1CCCCC1	M1 antag 57
COc1cc2c(cc1OC)n(CC(=O)NC1CCCCCC1)n1c(C)cc(=O)nc21	none
COc1ccccc1N1C(=O)C2C(C(=O)c3ccccc3)=NN(c3ccc(Br)cc3)C2C1=O (configuration not stated)	CHO-K1 Ca antag 30, M1 ag parental 31
COc1ccc(-n2c(CCC(=O)O)ccc2-c2ccc(F)cc2)c(OC)c1	none
CC1(C(=O)Nc2cnc3ccccc3c2)CCN1Cc1ccc2ccccc2c1 (configuration not stated)	none
CCCC(=O)N1CCN(c2ccc(NC(=O)c3cccs3)cc2Cl)CC1	none
COc1ccccc1C(=O)NNC(=S)NC(=O)c1sc2ccccc2c1Cl	M1 ag 22.2
COc1cccc(-c2ccc(NC(=O)C3CCCN(Cc4cccc(C)n4)C3)cc2)c1 (configuration not stated)	M1 antag 53
O=C(CSc1n[nH]c(-c2ccncc2)n1)Nc1ccccc1C(F)(F)F	none
CC(=O)c1ccc(NC(=S)NC(C)CCc2ccccc2)cc1 (configuration not stated)	M1 ag parental 15
O=C(Nc1ccc(Cl)cc1)N1CCN(c2ccc3nnc(-c4ccc(F)cc4)n3n2)CC1	M1 antag 42
CCCOc1ccc(N2C(=O)CC(N3CCN(CCN=CC4C(=O)CC(C)(C)CC4=O)CC3)C2=O)cc1 (configuration not stated)	none
CCOC(=O)CSC(C)C(=O)Nc1nnc(C(C)C)s1 (configuration not stated)	none
CC(=O)c1cccc(N/C=C\c2nnnn2-c2ccc(F)cc2)c1	M1 ag parental 15.2
COc1cc(-c2n[nH]c(=S)n2/N=C/c2cccn2C)cc(OC)c1OC	M1 antag 39, M1 ag parental 22, M1 ag 64
O=C(NC1CCCCCC1)c1cccc(N2CCCC2=O)c1	CHO-K1 Ca antag 32
CCn1c2ccccc2c2nc3cc(C(=O)O)ccc3nc21	CHO-K1 Ca antag 24
CCCC(=O)Nc1ccc(S(=O)(=O)N2CCCC2)cc1	none
Cn1c(SCC(N)=O)nnc1C1CCN(S(=O)(=O)c2ccccc2C(F)(F)F)CC1	none
Cc1ccc(S(=O)(=O)N2CCOCC2)cc1C(=O)NCc1cccs1	CHO-K1 Ca antag 25
CN1CCN(NC(=O)c2cc(-c3cccc(Cl)c3)nc3ccccc23)CC1	none
CCN(CC)CCNC(=O)c1cc(Br)c(N)cc1OC	CHO-K1 Ca antag 35
COc1ccc(OC)c(NC(=O)Nc2nnc([C@@H]3O[C@H](CO)[C@@H](O)[C@H]3O)s2)c1	none
Clc1ccc(-c2noc(CN3CCCC3)n2)cc1	none

Screening results: PubChem BioAssay, The Scripps Research Institute Molecular Screening Center
